# Test results: PubChem BioAssay (EPA / NIEHS)
# Results filed as inconclusive are left out. Active and inactive are the calls of the source. How the source made its calls: active means hit-call score of the fitted dose curve at least 0.9, where 1 is the maximum; inconclusive means response in the unintended direction; inactive means score below 0.9.
# Legend:
# [1] = biological target: Tyrosine-protein phosphatase non-receptor type 11 (Homo sapiens) (UniProt Q06124); test: NVS_ENZ_hPTPN11: NovaScreen (NVS) Enzymatic Assay for human Protein Tyrosine Phosphatase Non-receptor Type 11 (PTPN11) (AID 2283202)
# Procedure, shortened: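 Recombinant human PTPN11 activity on a fluorescent substrate, with substrate/product separated by electrophoretic mobility shift; read 0.5 h after dosing, loss of signal vs DMSO. Duplicate 25 uM screen, then concentration-response up to 50 uM.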
# [2] = biological target: Tyrosine-protein phosphatase non-receptor type 12 (Homo sapiens) (UniProt Q05209); test: NVS_ENZ_hPTPN12: NovaScreen (NVS) Enzymatic Assay for human Protein Tyrosine Phosphatase Non-receptor Type 12 (PTPN12) (AID 2283204)
# Procedure, shortened: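 Single-concentration duplicates (25 uM) preceded singleton concentration-response up to 50 uM for chemicals passing threshold. Cell-free recombinant PTPN12 activity was read 1.33 h after dosing via fluorescence after mobility-shift separation; loss of signal versus DMSO.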
# [3] = biological target: human Protein Tyrosine Phosphatase Non-receptor Type 9 (PTPN9), PTPN9 (gene 5780) (UniProt P43378); test: NVS_ENZ_hPTPN9: NovaScreen (NVS) Enzymatic Assay for human Protein Tyrosine Phosphatase Non-receptor Type 9 (PTPN9) (AID 2283209)
# Description: (§1) NVS_ENZ_hPTPN9 is a biochemical, single-readout assay that uses extracted gene-proteins from SF9 in a cell-free assay. Measurements were taken 1.33 hours after chemical dosing in a 384-well plate.NVS_ENZ_hPTPN9 is one of one assay component(s) measured or calculated from the NVS_ENZ_hPTPN9 assay. It is designed to make measurements of enzyme activity, a form of enzyme reporter, as detected with fluorescence intensity signals by Fluorescence and electrophoretic mobility shift technology.Data from the assay component NVS_ENZ_hPTPN9 was analyzed into 1 assay endpoint. This assay endpoint, NVS_ENZ_hPTPN9, was analyzed in the positive analysis fitting direction relative to DMSO as the negative control and baseline of activity. Using a type of enzyme reporter, loss-of-signal activity can be used to understand changes in the enzymatic activity as they relate to the gene PTPN9. Furthermore, this assay endpoint can be referred to as a primary readout, because this assay has produced multiple assay endpoints where this one serves a enzymatic activity function. To generalize the intended target to other relatable targets, this assay endpoint is annotated to the phosphatase intended target family, where the subfamily is non-receptor tyrosine phosphatase.
# (§2) Binding assays used specific radioligands (tritiated, iodinated) with non-radioactive competitive displacement ligands in agonist or antagonist protocols (as indicated) and various reference compounds and inhibitors to titrate specific binding to receptors and transporters. Most enzyme assays (CYPs, kinases, phosphatases, proteases, HDACs) used recombinant protein and specific substrates (fluorescence mostly, some colorimetric and radioactive) and inhibitors, followed by a biochemical separation of substrate and product. All assays for the biochemical HTS were initially run in duplicate at a single concentration (10 uM for CYP450 assays and 25 uM for all others). Assay-chemical combinations meeting a pre-defined threshold (e.g., 30% inhibition and other criteria defined below) were then run in singleton concentration-response format with maximum concentration of 20 uM for CYPs and 50 uM for all others. Each assay was run with positive and negative controls, and concurrent controls on every plate. The follow-up (secondary) screen tested active chemical-pairs in concentration series, as well as a few additional assays not tested in the primary screen, some selected negative inactives, and several cases re-run in the concentration series for confirmatory purposes.
# [4] = biological target: Tyrosine-protein phosphatase non-receptor type 13 (Homo sapiens) (UniProt Q12923); test: NVS_ENZ_hPTPN13: NovaScreen (NVS) Enzymatic Assay for human Protein Tyrosine Phosphatase Non-receptor Type 13 (PTPN13) (AID 2283205)
# Procedure, shortened: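 Cell-free assay of recombinant human PTPN13 with a fluorescent substrate, product separated by electrophoretic mobility shift and read 0.5 h after dosing. Primary screen at 25 uM in duplicate, then concentration-response up to 50 uM. Loss of signal fitted against DMSO.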
# [5] = biological target: human Phosphoinositide 3-kinase alpha (PI3Ka), PIK3CA (gene 5290) (UniProt P42336); test: NVS_ENZ_hPI3Ka: NovaScreen (NVS) Enzymatic Assay for human Phosphoinositide 3-kinase alpha (PI3Ka) (AID 2283196)
# Description: (§3) NVS_ENZ_hPI3Ka is a biochemical, single-readout assay that uses extracted gene-proteins in a cell-free assay. Measurements were taken 1 hour after chemical dosing in a 384-well plate.NVS_ENZ_hPI3Ka is one of one assay component(s) measured or calculated from the NVS_ENZ_hPI3Ka assay. It is designed to make measurements of enzyme activity, a form of enzyme reporter, as detected with fluorescence intensity signals by Fluorescence and electrophoretic mobility shift technology.Data from the assay component NVS_ENZ_hPI3Ka was analyzed into 1 assay endpoint. This assay endpoint, NVS_ENZ_hPI3Ka, was analyzed in the positive analysis fitting direction relative to DMSO as the negative control and baseline of activity. Using a type of enzyme reporter, loss-of-signal activity can be used to understand changes in the enzymatic activity as they relate to the gene PIK3CA. Furthermore, this assay endpoint can be referred to as a primary readout, because this assay has produced multiple assay endpoints where this one serves a enzymatic activity function. To generalize the intended target to other relatable targets, this assay endpoint is annotated to the kinase intended target family, where the subfamily is phosphoinositol kinase.
# as §2
# [6] = biological target: human Protein Tyrosine Phosphatase Non-receptor Type 1 (PTPN1), PTPN1 (gene 5770) (UniProt P18031); test: NVS_ENZ_hPTPN1: NovaScreen (NVS) Enzymatic Assay for human Protein Tyrosine Phosphatase Non-receptor Type 1 (PTPN1) (AID 2283201)
# Procedure, shortened: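 Cell-free fluorogenic-substrate activity assay on recombinant enzyme, read 1.33 h after dosing by fluorescence and electrophoretic mobility shift; loss of signal vs DMSO baseline. Primary screen in duplicate at 25 uM, hits then run in concentration-response up to 50 uM.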
# [7] = biological target: Tyrosine-protein phosphatase non-receptor type 14 (Homo sapiens) (UniProt Q15678); test: NVS_ENZ_hPTPN14: NovaScreen (NVS) Enzymatic Assay for human Protein Tyrosine Phosphatase Non-receptor Type 14 (PTPN14) (AID 2283206)
# Procedure, shortened: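 Cell-free recombinant human PTPN14 with fluorescent substrate, read 0.5 h after dosing by fluorescence and electrophoretic mobility shift separating substrate from product. Primary screen at 25 uM in duplicate; hits run to 50 uM maximum; loss of signal versus DMSO.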
# [8] = biological target: human Protein Phosphatase, Mg2+/Mn2+ Dependent 1A (PPM1A), PPM1A (gene 5494) (UniProt P35813); test: NVS_ENZ_hPPM1A: NovaScreen (NVS) Enzymatic Assay for human Protein Phosphatase, Mg2+/Mn2+ Dependent 1A (PPM1A) (AID 2283198)
# Description: as §3, with “NVS_ENZ_hPPM1A” for “NVS_ENZ_hPI3Ka”, “plate.NVS_ENZ_hPPM1A” for “plate.NVS_ENZ_hPI3Ka”, “NVS_ENZ_hPPM1A,” for “NVS_ENZ_hPI3Ka,”, “PPM1A.” for “PIK3CA.”, “phosphatase” for “kinase”, “serine/threonine phosphatase.” for “phosphoinositol kinase.”
# as §2
# [9] = biological target: Serine/threonine-protein phosphatase PP1-alpha catalytic subunit (Homo sapiens) (UniProt P62136); test: NVS_ENZ_hPPP1CA: NovaScreen (NVS) Enzymatic Assay for human Protein Phosphatase 1 Aatalytic subunit Alpha (PPP1CA) (AID 2283200)
# Description: as §1, with “NVS_ENZ_hPPP1CA” for “NVS_ENZ_hPTPN9”, “gene-proteins” for “gene-proteins from SF9”, “plate.NVS_ENZ_hPPP1CA” for “plate.NVS_ENZ_hPTPN9”, “NVS_ENZ_hPPP1CA,” for “NVS_ENZ_hPTPN9,”, “PPP1CA.” for “PTPN9.”, “serine/threonine” for “non-receptor tyrosine”
# as §2
# [10] = biological target: human Protein Tyrosine Phosphatase Non-receptor Type 4 (PTPN4), PTPN4 (gene 5775) (UniProt P29074); test: NVS_ENZ_hPTPN4: NovaScreen (NVS) Enzymatic Assay for human Protein Tyrosine Phosphatase Non-receptor Type 4 (PTPN4) (AID 2283208)
# Procedure, shortened: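 Cell-free assay of PTPN4 expressed in Sf9 cells, using a fluorescent substrate with product separated by mobility shift; read 1.33 h after dosing. Single-point screen at 25 uM, then concentration-response up to 50 uM. Loss of signal relative to DMSO.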
# Chain of Tyrosine-protein phosphatase non-receptor type 12 (Homo sapiens) (Q05209 whole entry, looked up): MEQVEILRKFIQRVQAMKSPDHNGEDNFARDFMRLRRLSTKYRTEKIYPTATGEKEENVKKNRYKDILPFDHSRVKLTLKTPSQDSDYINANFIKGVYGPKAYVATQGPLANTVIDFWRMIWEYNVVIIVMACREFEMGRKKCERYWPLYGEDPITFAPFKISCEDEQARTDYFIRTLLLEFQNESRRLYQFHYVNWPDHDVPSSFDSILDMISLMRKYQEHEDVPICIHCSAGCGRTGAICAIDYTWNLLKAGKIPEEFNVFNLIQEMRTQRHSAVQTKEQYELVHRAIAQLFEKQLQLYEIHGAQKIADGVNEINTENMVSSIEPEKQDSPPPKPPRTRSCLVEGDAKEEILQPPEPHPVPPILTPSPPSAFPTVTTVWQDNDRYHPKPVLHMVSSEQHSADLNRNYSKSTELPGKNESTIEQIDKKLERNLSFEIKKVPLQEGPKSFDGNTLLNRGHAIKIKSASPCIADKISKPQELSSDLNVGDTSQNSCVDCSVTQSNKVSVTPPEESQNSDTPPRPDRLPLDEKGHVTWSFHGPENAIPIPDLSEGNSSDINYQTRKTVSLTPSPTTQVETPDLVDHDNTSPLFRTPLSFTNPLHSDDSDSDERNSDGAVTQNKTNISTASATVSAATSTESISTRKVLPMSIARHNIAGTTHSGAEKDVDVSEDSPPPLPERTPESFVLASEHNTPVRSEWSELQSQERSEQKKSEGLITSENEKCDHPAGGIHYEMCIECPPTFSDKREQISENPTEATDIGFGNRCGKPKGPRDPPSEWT
# Chain of Tyrosine-protein phosphatase non-receptor type 11 (Homo sapiens) (Q06124 whole entry, looked up): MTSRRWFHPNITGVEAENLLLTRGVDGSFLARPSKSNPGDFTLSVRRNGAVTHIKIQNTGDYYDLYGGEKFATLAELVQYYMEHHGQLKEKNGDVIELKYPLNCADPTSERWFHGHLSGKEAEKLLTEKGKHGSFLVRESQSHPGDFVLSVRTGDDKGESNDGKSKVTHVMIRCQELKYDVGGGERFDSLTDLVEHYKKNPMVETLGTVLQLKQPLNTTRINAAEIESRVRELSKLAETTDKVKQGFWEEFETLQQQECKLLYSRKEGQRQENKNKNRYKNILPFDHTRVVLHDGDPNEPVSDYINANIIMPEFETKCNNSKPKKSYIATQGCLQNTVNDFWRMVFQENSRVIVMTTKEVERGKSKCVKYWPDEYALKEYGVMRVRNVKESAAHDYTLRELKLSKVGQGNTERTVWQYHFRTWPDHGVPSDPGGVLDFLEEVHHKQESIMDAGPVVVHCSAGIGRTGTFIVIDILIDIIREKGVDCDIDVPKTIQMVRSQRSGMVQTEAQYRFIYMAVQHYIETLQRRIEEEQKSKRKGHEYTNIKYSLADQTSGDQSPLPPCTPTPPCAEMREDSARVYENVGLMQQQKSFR
# Chain of Tyrosine-protein phosphatase non-receptor type 14 (Homo sapiens) (Q15678 whole entry, looked up): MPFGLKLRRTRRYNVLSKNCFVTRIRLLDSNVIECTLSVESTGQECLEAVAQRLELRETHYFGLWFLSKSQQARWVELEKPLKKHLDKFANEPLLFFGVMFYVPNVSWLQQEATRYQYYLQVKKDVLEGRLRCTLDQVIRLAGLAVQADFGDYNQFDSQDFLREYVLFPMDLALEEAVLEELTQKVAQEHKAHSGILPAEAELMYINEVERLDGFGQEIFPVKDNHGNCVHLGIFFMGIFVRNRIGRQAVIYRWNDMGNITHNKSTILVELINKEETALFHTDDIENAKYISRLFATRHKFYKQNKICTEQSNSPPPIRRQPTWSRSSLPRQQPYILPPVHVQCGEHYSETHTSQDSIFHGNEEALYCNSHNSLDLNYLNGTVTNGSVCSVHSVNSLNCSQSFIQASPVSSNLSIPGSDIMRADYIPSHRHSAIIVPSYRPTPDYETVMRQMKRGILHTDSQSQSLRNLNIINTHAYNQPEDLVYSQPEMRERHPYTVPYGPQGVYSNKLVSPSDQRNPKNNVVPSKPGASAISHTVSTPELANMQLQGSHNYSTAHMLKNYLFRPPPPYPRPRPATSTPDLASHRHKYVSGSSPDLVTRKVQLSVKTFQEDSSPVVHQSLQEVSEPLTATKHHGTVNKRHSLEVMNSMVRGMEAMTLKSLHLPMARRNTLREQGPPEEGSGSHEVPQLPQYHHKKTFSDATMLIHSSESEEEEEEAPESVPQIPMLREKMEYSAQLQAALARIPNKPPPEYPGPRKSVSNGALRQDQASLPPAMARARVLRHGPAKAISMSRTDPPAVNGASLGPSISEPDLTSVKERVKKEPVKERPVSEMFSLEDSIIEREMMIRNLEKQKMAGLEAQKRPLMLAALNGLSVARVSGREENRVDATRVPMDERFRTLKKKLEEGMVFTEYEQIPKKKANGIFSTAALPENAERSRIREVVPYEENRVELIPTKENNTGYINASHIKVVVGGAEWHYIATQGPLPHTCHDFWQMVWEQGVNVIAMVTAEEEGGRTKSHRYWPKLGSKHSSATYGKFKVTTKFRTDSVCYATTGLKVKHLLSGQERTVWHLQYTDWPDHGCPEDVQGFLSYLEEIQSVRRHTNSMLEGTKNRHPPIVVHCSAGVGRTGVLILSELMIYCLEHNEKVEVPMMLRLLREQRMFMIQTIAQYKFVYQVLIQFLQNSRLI
# Chain of human Protein Phosphatase, Mg2+/Mn2+ Dependent 1A (PPM1A), PPM1A (gene 5494) (P35813 whole entry, looked up): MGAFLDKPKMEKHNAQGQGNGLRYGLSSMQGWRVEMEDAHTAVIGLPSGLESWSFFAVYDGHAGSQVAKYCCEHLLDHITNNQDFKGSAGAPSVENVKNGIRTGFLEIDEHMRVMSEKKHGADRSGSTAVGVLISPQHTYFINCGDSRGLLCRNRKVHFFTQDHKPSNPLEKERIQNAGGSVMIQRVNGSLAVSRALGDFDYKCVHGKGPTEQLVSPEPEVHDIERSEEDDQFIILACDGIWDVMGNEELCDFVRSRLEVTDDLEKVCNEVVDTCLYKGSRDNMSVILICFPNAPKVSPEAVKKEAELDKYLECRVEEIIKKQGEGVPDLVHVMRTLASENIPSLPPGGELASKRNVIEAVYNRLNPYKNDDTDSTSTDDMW
# Chain of human Phosphoinositide 3-kinase alpha (PI3Ka), PIK3CA (gene 5290) (P42336 whole entry, looked up): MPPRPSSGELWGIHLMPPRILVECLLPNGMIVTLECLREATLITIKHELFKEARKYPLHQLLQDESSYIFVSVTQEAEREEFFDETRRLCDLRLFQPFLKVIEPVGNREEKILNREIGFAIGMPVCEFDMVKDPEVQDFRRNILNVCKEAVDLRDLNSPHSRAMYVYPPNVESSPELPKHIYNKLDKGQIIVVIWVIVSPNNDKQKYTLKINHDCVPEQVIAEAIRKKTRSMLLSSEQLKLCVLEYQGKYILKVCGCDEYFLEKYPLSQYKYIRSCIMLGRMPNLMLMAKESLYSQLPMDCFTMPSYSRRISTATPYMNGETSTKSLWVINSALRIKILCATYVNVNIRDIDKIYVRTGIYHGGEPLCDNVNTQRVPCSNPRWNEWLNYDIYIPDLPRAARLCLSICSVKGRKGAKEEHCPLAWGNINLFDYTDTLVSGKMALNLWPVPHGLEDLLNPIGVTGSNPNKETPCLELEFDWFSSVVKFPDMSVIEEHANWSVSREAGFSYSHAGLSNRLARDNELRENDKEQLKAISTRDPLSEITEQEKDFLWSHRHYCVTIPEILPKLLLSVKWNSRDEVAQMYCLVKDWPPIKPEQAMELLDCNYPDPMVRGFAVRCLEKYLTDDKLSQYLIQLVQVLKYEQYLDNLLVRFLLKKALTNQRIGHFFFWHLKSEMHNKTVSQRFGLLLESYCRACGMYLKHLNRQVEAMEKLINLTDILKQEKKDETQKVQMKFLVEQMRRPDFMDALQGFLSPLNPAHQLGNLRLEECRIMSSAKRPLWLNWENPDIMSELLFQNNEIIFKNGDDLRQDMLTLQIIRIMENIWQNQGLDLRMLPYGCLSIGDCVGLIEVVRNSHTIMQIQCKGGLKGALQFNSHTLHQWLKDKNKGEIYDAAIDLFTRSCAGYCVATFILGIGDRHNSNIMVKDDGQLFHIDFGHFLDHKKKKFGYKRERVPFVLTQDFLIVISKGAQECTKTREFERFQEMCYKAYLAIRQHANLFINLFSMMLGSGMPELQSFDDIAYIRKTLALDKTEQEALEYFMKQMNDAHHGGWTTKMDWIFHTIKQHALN
# Chain of human Protein Tyrosine Phosphatase Non-receptor Type 9 (PTPN9), PTPN9 (gene 5780) (P43378 whole entry, looked up): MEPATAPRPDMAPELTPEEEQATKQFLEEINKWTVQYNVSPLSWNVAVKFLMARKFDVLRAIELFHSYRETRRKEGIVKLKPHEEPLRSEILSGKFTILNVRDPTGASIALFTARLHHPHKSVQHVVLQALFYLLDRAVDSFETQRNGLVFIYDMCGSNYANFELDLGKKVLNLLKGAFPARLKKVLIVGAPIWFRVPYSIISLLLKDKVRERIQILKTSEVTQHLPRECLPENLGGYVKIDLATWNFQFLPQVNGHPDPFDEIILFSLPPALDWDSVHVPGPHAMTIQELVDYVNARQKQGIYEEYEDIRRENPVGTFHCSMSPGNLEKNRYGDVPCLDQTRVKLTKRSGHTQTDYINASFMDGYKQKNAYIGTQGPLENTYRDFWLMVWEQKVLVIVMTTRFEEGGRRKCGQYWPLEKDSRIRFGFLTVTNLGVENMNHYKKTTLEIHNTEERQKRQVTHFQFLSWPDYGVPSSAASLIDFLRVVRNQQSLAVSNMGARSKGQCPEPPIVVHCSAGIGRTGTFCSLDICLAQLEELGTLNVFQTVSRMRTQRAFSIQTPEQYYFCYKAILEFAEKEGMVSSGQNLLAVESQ
# Chain of human Protein Tyrosine Phosphatase Non-receptor Type 1 (PTPN1), PTPN1 (gene 5770) (P18031 whole entry, looked up): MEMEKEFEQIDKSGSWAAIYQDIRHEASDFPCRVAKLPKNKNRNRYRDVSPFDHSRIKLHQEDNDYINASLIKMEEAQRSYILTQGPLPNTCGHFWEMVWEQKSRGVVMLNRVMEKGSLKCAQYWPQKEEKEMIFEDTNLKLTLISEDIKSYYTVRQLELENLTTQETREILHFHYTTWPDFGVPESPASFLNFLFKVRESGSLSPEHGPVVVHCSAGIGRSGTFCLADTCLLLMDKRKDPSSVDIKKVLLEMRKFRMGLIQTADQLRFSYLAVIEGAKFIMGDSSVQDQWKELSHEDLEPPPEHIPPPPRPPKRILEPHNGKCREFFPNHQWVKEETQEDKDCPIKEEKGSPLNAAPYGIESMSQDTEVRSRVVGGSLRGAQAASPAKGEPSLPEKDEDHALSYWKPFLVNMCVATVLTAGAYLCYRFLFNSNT
smiles,measurement,setting,value
OCCOCCOCCO,outcome,[1],inactive
same,outcome,[2],inactive
OC[C@H]1O[C@@H]2O[C@H]3[C@H](O)[C@@H](O)[C@@H](O[C@H]4[C@H](O)[C@@H](O)[C@@H](O[C@H]5[C@H](O)[C@@H](O)[C@@H](O[C@H]6[C@H](O)[C@@H](O)[C@@H](O[C@H]7[C@H](O)[C@@H](O)[C@@H](O[C@H]1[C@H](O)[C@H]2O)O[C@@H]7CO)O[C@@H]6CO)O[C@@H]5CO)O[C@@H]4CO)O[C@@H]3CO,outcome,[3],inactive
c1ccc2cc3ccccc3cc2c1,outcome,[4],inactive
Cc1nc(-c2ccccn2)ncc1C(=O)Nn1cc(C)c2cc(F)ccc21,outcome,[5],inactive
same,outcome,[6],inactive
same,outcome,[1],inactive
same,outcome,[2],inactive
same,AC50,[4],33.8 µM (active)
same,outcome,[7],inactive
same,outcome,[3],inactive
CC[C@H](C)C(=O)O[C@H]1C[C@H](O)C=C2C=C[C@H](C)[C@H](CC[C@@H](O)C[C@@H](O)CC(=O)O)[C@H]21,outcome,[5],inactive
same,outcome,[2],inactive
CCCCCCCCN(C)C,outcome,[8],inactive
same,outcome,[9],inactive
CCc1cccc(CC)c1N,outcome,[6],inactive
O=c1[nH]cnc2c1ncn2[C@H]1CC[C@@H](CO)O1,outcome,[5],inactive
same,outcome,[6],inactive
same,outcome,[1],inactive
same,outcome,[2],inactive
same,outcome,[4],inactive
same,outcome,[7],inactive
same,outcome,[10],inactive
C[C@]12C=CC(=O)C=C1CC[C@H]1[C@@H]3C[C@@H](O)[C@](O)(C(=O)CO)[C@@]3(C)C[C@H](O)[C@@]12F,outcome,[9],inactive
CC(C)CCCCCCOC(=O)C1CCCCC1C(=O)OCCCCCCC(C)C (centres undefined),outcome,[9],inactive
CCCCCCCCCC,outcome,[2],inactive
c1ccc(C(O[C@@H]2CCCN(CCc3ccc4c(c3)OCO4)C2)c2ccccc2)cc1,outcome,[9],inactive
O=C(NO)C1(NS(=O)(=O)c2ccc(Oc3ccc(F)cc3)cc2)CCOCC1,outcome,[8],inactive
same,outcome,[6],inactive
same,outcome,[10],inactive
CCCCCCCCCCCCCCCCOS(=O)(=O)O,AC50,[5],3.42 µM (active)
O=C1CN(N=Cc2ccc([N+](=O)[O-])o2)C(=O)N1,outcome,[1],inactive
O=C(O)c1ccc2c(c1)nc(C(=O)NC1CCN(C3CC3)CC1)n2Cc1cc(-c2ccc(Cl)s2)on1,AC50,[4],0.257 µM (active)
same,outcome,[3],inactive
OC(CCl)CCl,outcome,[4],inactive
CCCCCCCC/C=C\CCCCCCCC(=O)OC[C@@H](O)[C@H]1OC[C@H](O)[C@H]1O,outcome,[5],inactive
same,outcome,[1],inactive
same,outcome,[2],inactive
same,outcome,[10],inactive
Cc1ncc([C@@H](CCCCCCc2ccc3c(n2)NCCC3)CC(=O)O)cn1,outcome,[5],inactive
same,outcome,[1],inactive
same,outcome,[2],inactive
same,outcome,[7],inactive
same,outcome,[3],inactive
COc1cc2c(c(OC)c1OC)-c1ccc(OC)c(=O)cc1[C@@H](NC(C)=O)CC2,outcome,[8],inactive
OCc1c[nH]c2ccccc12,AC50,[5],19.3 µM (active)
CCCCC(CC)C(=O)OCCOCCOCCOC(=O)C(CC)CCCC (centres undefined),outcome,[3],inactive
C[C@@H](Oc1ccc(CNC(=O)c2cccnc2Oc2ccc3c(c2)OCO3)c(F)c1)C(=O)O,outcome,[8],inactive
CCCC(CCC)C(=O)O,outcome,[5],inactive
same,outcome,[6],inactive
same,outcome,[1],inactive
same,outcome,[4],inactive
same,outcome,[7],inactive
same,outcome,[3],inactive
